Source: PubChem BioAssay (Broad Institute)
T_cruzi_growth-1: T. cruzi proliferation inhibition; inhibition, % at 8.34 µM; 77,000 tested, 5.9% active; T. cruzi beta-gal in NIH3T3, GalScreen luminescence, 90 h;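 active means mean inhibition above about 93%, with at least 55% of replicates each passing it, limit read from the data, passing the limit was not always enough; inconclusive means only one of those two conditions holds; inactive means neither condition holds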
C_diff_HTS: blocks growth of Clostridium difficile | 86,000 tested, 0.25% active | Clostridium difficile clinical isolate growth, OD600, 24 h; hits give low values | AID 1259249 | growth activity, negative = inhibition, % at 16 µg/mL (by protocol);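 active means mean growth activity at or below -80% and every replicate also at or below -80%; inconclusive means mean at or below -80% but some replicate above -80%; inactive means mean growth activity above -80%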;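 further: 0% = DMSO wells and -100% = levofloxacin 16 µg/mL wells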
Pf_Dd2_inh: blocks growth of Plasmodium falciparum Dd2 parasites. P. falciparum Dd2 growth, SYBR Green, 72 h; hits give low values. activity change, % at 10 µM. 94,000 tested, 2.3% active. AID 1159554; in the data active means activity change below about -80%; inconclusive means no clear call, values can overlap the other calls
T_cruzi_growth-2: inhibitors of T. cruzi proliferation. shares compounds with T_cruzi_growth-1. T. cruzi beta-gal in NIH3T3, GalScreen luminescence, 90 h. inhibition, % at 8.35 µM. 5,600 tested, 72% active. AID 651739;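 active means mean replicate inhibition above about 95% and at least 55% of replicates individually reaching it, limit read from the data; inconclusive means only one of the two criteria is met; inactive means neither criterion is met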
T_cruzi_growth-3: Trypanosoma cruzi proliferation inhibition; AID 651740; T. cruzi beta-gal in NIH3T3, GalScreen luminescence, 90 h; 5,600 tested, 21% active; inhibition, % at 2.09 µM; shares compounds with T_cruzi_growth-1;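 active means mean inhibition above about 95%, with at least 55% of replicates also reaching it, limit read from the data; inconclusive means meets just one of the two conditions; inactive means meets neither condition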;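 further: plate controls were neutral control median for no effect and positive control median for full effect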
NIH3T3_tox: NIH/3T3 (mouse) viability loss; shares compounds with T_cruzi_growth-1; NIH/3T3 viability, CellTiter-Glo ATP luminescence, 90 h; cytotoxicity (signal decrease), % at 8.35 µM; 5,600 tested, 14% active; AID 651742;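 active means mean signal decrease across replicates above about 35% based on untreated-well scatter, with enough replicates individually passing, limit read from the data; inconclusive means no rule stated though some were filed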;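 further: 0% = median of neutral control wells and 100% = median of positive control wells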
3T3_cytotox_2: cytotoxicity in mouse NIH/3T3 fibroblasts; shares compounds with T_cruzi_growth-1; inhibition, % at 24.9 µM; 5,600 tested, 56% active; AID 651744; NIH/3T3 viability, CellTiter-Glo ATP luminescence, 90 h;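 active means mean loss of cell viability signal at or above a set limit, and enough replicates individually reaching it; inconclusive means meets only the mean limit or only the replicate share; inactive means meets neither condition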;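 further: 0% = median of neutral control wells and 100% = median of positive control wells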
* hit, by the source's call; ? = inconclusive; nt = no result shown; + = active, no number. Most compounds without a hit are left out; they make up all but 6.7% or so of the library.

SMILES T_cruzi_growth-1 C_diff_HTS Pf_Dd2_inh T_cruzi_growth-2 T_cruzi_growth-3 NIH3T3_tox 3T3_cytotox_2
COCCNC(=O)[C@H]1[C@H](CO)[C@H]2Cn3c(ccc(-c4ccc(OC)cc4)c3=O)[C@@H]1N2C(=O)NC(C)C 100* 4 20 18 -23 14 19
CN1C(=O)c2cc(NC(=O)c3ccc(F)c(F)c3)ccc2OC[C@@H]2O[C@H](CC(=O)N[C@@H]3CCN(Cc4ccccc4)C3)CC[C@@H]21 108* 1 nt ? 87 13 54*
C[C@H](CO)N1C[C@H](C)[C@@H](CN(C)Cc2cncnc2)Oc2cc(-c3ccncc3)ccc2S1(=O)=O 101* 1 13 104* ? 23 41*
O=C(c1ccc(F)cc1)N1CCCCN2[C@@H](CO)[C@H](c3ccc(/C=C/c4ccccc4)cc3)[C@@H]2C1 112* 12 -16 95* 76 60* 103*
C[C@H]1CCCCO[C@@H](CN(C)C(=O)Nc2ccccc2)[C@@H](C)CN([C@@H](C)CO)C(=O)c2cc(NC(=O)C3CCCCC3)ccc2O1 59 -1 -24 nt nt nt nt
O=C(C[C@@H]1CC[C@H]2[C@@H](COC[C@H](O)CN2C(=O)Nc2ccc(Cl)c(Cl)c2)O1)NCc1ccncc1 128* -9 -6 98* 2 18 39*
C[C@@H]1CN([C@H](C)CO)C(=O)c2cc(NC(=O)Cc3ccccc3)ccc2O[C@@H]1CN(C)Cc1ccc(-c2ccccc2)cc1 114* -1 -5 113* 83 19 78*
O=C(c1ccc(F)cc1)N1CC(=O)N2[C@H](CO)[C@H](c3ccc(C#CC4CCCCC4)cc3)[C@H]2C1 nt 10 -24 nt nt nt nt
COc1ccc(NC(=O)Nc2ccc3c(c2)C(=O)N([C@H](C)CO)C[C@@H](C)[C@H](CN(C)S(=O)(=O)c2ccc(C)cc2)OCCCC[C@@H](C)O3)cc1 nt nt -75 nt nt nt nt
COc1ccc2c3c(n(C)c2c1)[C@@H](CO)N(Cc1ccc(F)cc1)CC31CCN(CC2CCOCC2)CC1 nt 4 -49 nt nt nt nt
CC(C)CC#Cc1ccc2c(c1)O[C@@H](CN(C)C(=O)C1CCC1)[C@@H](C)CN([C@@H](C)CO)S2(=O)=O 105* 9 -51 104* 74 -19 96*
CCNC(=O)[C@H]1[C@H](CO)[C@H]2Cn3c(cccc3=O)[C@H]2N1CC1CCCCC1 + nt nt 39 8 0 -1
C[C@@H]1CN([C@H](C)CO)C(=O)c2cc(C#CC3CCCC3)cnc2O[C@H]1CN(C)S(=O)(=O)c1cccc(F)c1 ? -1 -60 104* 80 32 77*
COc1ccc2c3c([nH]c2c1)[C@H](CO)N(C(=O)CC1CC1)CC31CN(C(=O)CC2CC2)C1 nt -8 -56 nt nt nt nt
C[C@@H]1CN([C@H](C)CO)C(=O)c2cc(NC(=O)Nc3ccc4c(c3)OCO4)ccc2O[C@@H](C)CCCCO[C@H]1CN(C)Cc1ccc2c(c1)OCO2 nt nt -67 nt nt nt nt
C[C@@H](NC(=O)C[C@H]1CC[C@H](NC(=O)C2CCC2)[C@@H](CO)O1)c1ccccc1 16 nt 3 nt nt nt nt
C/C=C/c1ccc([C@@H]2[C@H](C#N)N(c3ncc(CC)s3)[C@H]2CO)cc1 94 3 41 nt nt nt nt
CC(C)C#Cc1ccc2c(c1)O[C@H](CN(C)Cc1ccncc1)[C@@H](C)CN([C@H](C)CO)S2(=O)=O ? 1 -68 99* 101* 57* 103*
CO[C@@H]1CN(C)C(=O)c2cc(NC(=O)c3cc(C)on3)ccc2OC[C@H](C)NC[C@@H]1C 19 nt 0 nt nt nt nt
C[C@H](CO)N1C[C@H](C)[C@@H](CN(C)Cc2ccc(-c3ccccc3)cc2)Oc2ccc(NC(=O)CCN3CCOCC3)cc2CC1=O 99* -3 -57 114* 54 13 105*
COc1ccc(NC(=O)Nc2ccc3c(c2)C(=O)N([C@@H](C)CO)C[C@@H](C)[C@H](CN(C)S(=O)(=O)c2ccc(F)cc2)OCCCC[C@@H](C)O3)cc1 ? 2 -45 109* 44 -25 11
CO[C@H]1CN(C)C(=O)c2ccc(NC(=O)C3CC3)cc2OC[C@@H](C)N(Cc2cc(F)ccc2F)C[C@H]1C 40 nt -7 nt nt nt nt
CCS(=O)(=O)Nc1ccc2c(c1)C(=O)N(C)C[C@@H](OC)[C@H](C)CN(CCC(F)(F)F)[C@H](C)CO2 11 nt -38 nt nt nt nt
CCCC#Cc1cnc2c(c1)C(=O)N([C@@H](C)CO)C[C@H](C)[C@@H](CN(C)C(=O)Nc1ccccc1F)O2 -2 -13 -43 nt nt nt nt
C/C=C/c1ccc2c(c1)O[C@H](CN(C)C(=O)Nc1ccc(F)cc1)[C@@H](C)CN([C@@H](C)CO)S2(=O)=O 7 6 -7 nt nt nt nt
SMILES T_cruzi_growth-1 C_diff_HTS Pf_Dd2_inh T_cruzi_growth-2 T_cruzi_growth-3 NIH3T3_tox 3T3_cytotox_2
C[C@@H]1CN([C@@H](C)CO)C(=O)Cc2cc(NS(=O)(=O)c3ccc(Cl)cc3)ccc2O[C@H]1CN(C)Cc1ccc(C(=O)Nc2ccccc2N)cc1 94 5 -54 nt nt nt nt
C/C=C/c1cnc2c(c1)C(=O)N([C@@H](C)CO)C[C@H](C)[C@@H](CN(C)C(=O)NC1CCCCC1)O2 99 7 13 nt nt nt nt
O=C(N[C@@H]1CC[C@@H](CCn2cc(-c3ccccn3)nn2)O[C@@H]1CO)c1cccnc1 -32 5 -4 nt nt nt nt
O=C(C[C@@H]1CC[C@@H]2[C@H](COC[C@H](O)CN2C(=O)Nc2ccc(Cl)c(Cl)c2)O1)NCc1ccccc1 55 nt 7 nt nt nt nt
Cc1ccc(S(=O)(=O)NC[C@H]2CC[C@@H]3[C@@H](CN3Cc3cc(-c4ccccc4)on3)O2)cc1 nt -1 9 nt nt nt nt
C[C@H]1CN([C@@H](C)CO)C(=O)c2cc(C#CC3CC3)cnc2O[C@@H]1CN(C)C(=O)c1ccccc1 -8 2 -19 nt nt nt nt
COc1ccccc1NC(=O)N[C@@H]1CC[C@@H](CCn2cc(-c3ccccc3OC)nn2)O[C@H]1CO 0 -13 -9 nt nt nt nt
O=C(C[C@H]1C[C@@H]2c3cc(NC(=O)Nc4ccccc4F)ccc3O[C@@H]2[C@@H](CO)O1)NCc1ccccn1 nt -2 -13 nt nt nt nt
